Assay results from PubChem BioAssay (NCI).
Compounds without any hit were thinned out: in the full panel of roughly 83,000, 20% have a hit.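 In brief: 96-well plates, 48 h treatment, single concentration, percent growth endpoint.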 Active and inactive are the calls of the source. The calls were made as follows: active = growth percent below 10; inactive = the rest.

Assays:
Experiment in all cases: NCI-60 one-dose screen, 48 h (100 = growth as untreated, 0 = no growth, -100 = all killed)
SR leukemia = settings: 10 µM
RPMI-8226 leukemia = settings: 10 µM
OVCAR-8 ovarian = settings: 10 µM
OVCAR-5 ovarian = settings: 10 µM
OVCAR-4 ovarian = settings: 10 µM
SK-OV-3 ovarian = settings: 10 µM
HS 578T breast = settings: 10 µM
T-47D breast = settings: 10 µM
BT-549 breast = settings: 10 µM
MDA-MB-435 melanoma = settings: 10 µM
SW-620 colon = settings: 10 µM
MCF7 breast = settings: 10 µM unless noted
HCT-116 colon = settings: 10 µM
HCC-2998 colon = settings: 10 µM
KM12 colon = settings: 10 µM
IGROV1 ovarian = settings: 10 µM
OVCAR-3 ovarian = settings: 10 µM
NCI/ADR-RES ovarian = settings: 10 µM

Row | SMILES | growth (SR leukemia) | growth (RPMI-8226 leukemia) | growth (OVCAR-8 ovarian) | growth (OVCAR-5 ovarian) | growth (OVCAR-4 ovarian) | growth (SK-OV-3 ovarian) | growth (HS 578T breast) | growth (T-47D breast) | growth (BT-549 breast) | growth (MDA-MB-435 melanoma) | growth (SW-620 colon) | growth (MCF7 breast) | growth (HCT-116 colon) | growth (HCC-2998 colon) | growth (KM12 colon) | growth (IGROV1 ovarian) | growth (OVCAR-3 ovarian) | growth (NCI/ADR-RES ovarian)
1 | C=CCc1cc(C(C)=O)cc(OC)c1O | 113% (inactive) | 122% (inactive) | 101% (inactive) | 101% (inactive) | 107% (inactive) | 113% (inactive) | 102% (inactive) | 118% (inactive) | 97.2% (inactive) | 113% (inactive) | 95.9% (inactive) | 106% (inactive) | 102% (inactive) | 96.3% (inactive) | 96.6% (inactive) |  |  | 
2 | O=C1N(C[P+](c2ccccc2)(c2ccccc2)c2ccccc2)CCCN1C[P+](c1ccccc1)(c1ccccc1)c1ccccc1 | 89% (inactive) | 115% (inactive) | 99.5% (inactive) | 110% (inactive) | 107% (inactive) |  | 99.8% (inactive) |  | 103% (inactive) | 105% (inactive) | 109% (inactive) | 98.7% (inactive) | 97% (inactive) |  | 111% (inactive) | 98% (inactive) | 101% (inactive) | 111% (inactive)
3 | O=C1C=CC(=O)N1c1ccc(I)cc1Cl | 110% (inactive) | 92.5% (inactive) | 73.7% (inactive) | 102% (inactive) | 99.4% (inactive) |  | 109% (inactive) | 84.1% (inactive) |  |  | 107% (inactive) | 98.1% (inactive) | 96.9% (inactive) | 95.7% (inactive) | 115% (inactive) | 113% (inactive) | 118% (inactive) | 97.9% (inactive)
4 | CCOC(=O)c1[nH]c(C)c(C(=O)O)c1C | 97.6% (inactive) | 96.6% (inactive) | 105% (inactive) | 113% (inactive) |  | 118% (inactive) | 131% (inactive) | 109% (inactive) |  | 110% (inactive) | 107% (inactive) | 78.9% (inactive) | 116% (inactive) | 107% (inactive) | 110% (inactive) | 108% (inactive) | 115% (inactive) | 107% (inactive)
5 | CC1(O)CCCCC1O (stereo not given) | 103% (inactive) | 98.6% (inactive) | 105% (inactive) | 103% (inactive) | 107% (inactive) |  | 102% (inactive) | 98.4% (inactive) | 94% (inactive) | 117% (inactive) | 104% (inactive) | 106% (inactive) | 101% (inactive) | 104% (inactive) | 115% (inactive) | 90.9% (inactive) | 120% (inactive) | 105% (inactive)
6 | C[N+](C)=c1ccc2nc3c(cc(Nc4ccccc4)c4ccccc43)oc-2c1 | 22.1% (inactive) | 31.7% (inactive) | 54.4% (inactive) | 80.7% (inactive) | 21.3% (inactive) |  | 63.6% (inactive) | 31.8% (inactive) | 41.7% (inactive) | 53.5% (inactive) | 56% (inactive) | 32.5% (inactive) | 47.1% (inactive) | 75.6% (inactive) | 62.5% (inactive) | 67.3% (inactive) | -28.6% (active) | 57.3% (inactive)
7 | CC(C)=NNc1ccc([N+](=O)[O-])cc1[N+](=O)[O-] | 90.6% (inactive) | 68.2% (inactive) | 100% (inactive) | 105% (inactive) | 96.5% (inactive) |  | 90.5% (inactive) | 64.9% (inactive) | 90.9% (inactive) | 84.2% (inactive) | 85.7% (inactive) | 93.7% (inactive) | 82.5% (inactive) | 87% (inactive) | 86.4% (inactive) | 124% (inactive) | 104% (inactive) | 93.4% (inactive)
8 | O=c1cc(-c2ccccc2)[nH]c2c1CCCC2 | 30.5% (inactive) | 21.3% (inactive) | 39.7% (inactive) | 39.3% (inactive) | 49.8% (inactive) |  | 16.3% (inactive) | 22.8% (inactive) | 53.7% (inactive) | -12.9% (active) | 24.2% (inactive) | 17.2% (inactive) | 27.9% (inactive) | 40% (inactive) | 26.3% (inactive) | 44.3% (inactive) | 15.9% (inactive) | -40.8% (active)
9 | CN(C)c1nc2c([nH]1)c(=O)n(C)c(=O)n2C | 102% (inactive) | 91.7% (inactive) | 96.9% (inactive) | 104% (inactive) | 112% (inactive) |  | 93.2% (inactive) |  | 103% (inactive) | 111% (inactive) | 102% (inactive) | 106% (inactive) | 97% (inactive) | 89.8% (inactive) | 109% (inactive) | 101% (inactive) |  | 106% (inactive)
10 | CCOc1ccc(/C=N/N=C(N)N)cc1OCC | 76.3% (inactive) | 101% (inactive) | 106% (inactive) | 101% (inactive) |  | 106% (inactive) |  | 88.4% (inactive) |  | 99% (inactive) |  | 82.3% (inactive) | 95.8% (inactive) | 101% (inactive) | 108% (inactive) | 95.9% (inactive) | 107% (inactive) | 109% (inactive)
11 | CC(=O)NC(N)=S | 90.4% (inactive) | 103% (inactive) | 104% (inactive) | 116% (inactive) | 111% (inactive) |  | 115% (inactive) | 124% (inactive) | 117% (inactive) | 117% (inactive) | 101% (inactive) | 86.5% (inactive) | 111% (inactive) | 100% (inactive) | 107% (inactive) | 121% (inactive) | 119% (inactive) | 110% (inactive)
12 | Cc1cc(/C=C/c2ccc3cc(N(C)C)ccc3[n+]2C)c(C)n1-c1ccccc1 | 2.29% (active) | -30.2% (active) | -60.4% (active) |  | 10.4% (inactive) | -32.2% (active) | -9.95% (active) | -47.3% (active) | -52.2% (active) | -49.8% (active) | 7.4% (active) | -11.6% (active) | -10.3% (active) | 0.715% (active) | -62.1% (active) | 3.27% (active) | -73.3% (active) | 24.7% (inactive)
13 | CC1CCCC(CC(N)=O)CC1 (stereo not given) | 94.7% (inactive) | 88.8% (inactive) | 89% (inactive) |  | 108% (inactive) | 107% (inactive) | 107% (inactive) | 101% (inactive) | 116% (inactive) | 104% (inactive) | 105% (inactive) | 103% (inactive) | 98.4% (inactive) | 102% (inactive) | 107% (inactive) | 114% (inactive) | 102% (inactive) | 105% (inactive)
14 | c1ccc2c(c1)Sc1ccccc1S2 | 117% (inactive) | 99.2% (inactive) | 99.3% (inactive) |  | 98.8% (inactive) | 112% (inactive) | 102% (inactive) |  | 97.5% (inactive) | 110% (inactive) | 104% (inactive) | 95.7% (inactive) | 106% (inactive) | 92.5% (inactive) | 108% (inactive) | 106% (inactive) | 113% (inactive) | 101% (inactive)
15 | CCOC(=O)c1ccc(Nc2sc(C(=O)c3cccc([N+](=O)[O-])c3)c(N)c2C#N)cc1 | -28.3% (active) | -3.9% (active) | 35.7% (inactive) |  | 33.1% (inactive) | 27.6% (inactive) | 15.5% (inactive) | 48% (inactive) | 52.9% (inactive) | -2.02% (active) | 5.69% (active) | 7.42% (active) | 0.851% (active) | 45.8% (inactive) | 17.5% (inactive) | -6.69% (active) | -44.8% (active) | 26.8% (inactive)
16 | CN(C)c1ccc(S(=O)(=O)O)cc1 | 92.9% (inactive) | 95.6% (inactive) | 101% (inactive) |  | 106% (inactive) | 89% (inactive) | 114% (inactive) | 87.6% (inactive) | 98.6% (inactive) | 110% (inactive) | 111% (inactive) | 99.8% (inactive) | 96% (inactive) | 103% (inactive) | 104% (inactive) | 118% (inactive) | 109% (inactive) | 104% (inactive)
17 | CCN1C(=O)/C(=C/C=C/N(C)c2ccccc2)SC1=S | 73.4% (inactive) | 86.8% (inactive) | 69.2% (inactive) | 102% (inactive) |  | 41.3% (inactive) | 58.6% (inactive) | 79.8% (inactive) | 80.5% (inactive) | 93.9% (inactive) | 106% (inactive) | 88.6% (inactive) | 95.1% (inactive) | 93.6% (inactive) | 106% (inactive) |  | 81.4% (inactive) | 
18 | N#CC1(Nc2ccc3c4c(cccc24)CC3)CCCCC1 | 75.4% (inactive) | 77% (inactive) | 99.6% (inactive) | 110% (inactive) |  |  | 97.2% (inactive) | 54.9% (inactive) | 96.3% (inactive) | 99% (inactive) | 110% (inactive) | 15.4% (inactive) | 108% (inactive) | 116% (inactive) | 90.1% (inactive) | 88.3% (inactive) | 111% (inactive) | 103% (inactive)
19 | COc1cc(C(=O)NC(=S)Nc2ccc3ccccc3c2)cc(OC)c1OC | 87.4% (inactive) | 88.9% (inactive) | 104% (inactive) | 99.9% (inactive) |  |  | 94.5% (inactive) | 91.2% (inactive) | 121% (inactive) |  | 74% (inactive) | 93.2% (inactive) | 104% (inactive) | 99.5% (inactive) | 95.5% (inactive) | 95.5% (inactive) | 107% (inactive) | 51.5% (inactive)
20 | Cc1cc(C)c(CC(=O)O)c(C)c1 | 98.5% (inactive) | 112% (inactive) | 102% (inactive) |  | 95.1% (inactive) | 110% (inactive) | 109% (inactive) | 106% (inactive) | 104% (inactive) | 104% (inactive) | 102% (inactive) | 95.9% (inactive) | 105% (inactive) | 111% (inactive) | 103% (inactive) |  | 104% (inactive) | 
